# In PubChem BioAssay AID602429 (Sanford-Burnham Center for Chemical Genomics, 2012):
# The whole screen tested about 360,000 compounds, of which about 1,200 (0.33%) were called active. What follows is part of a selection rich in actives, with near analogues and random picks from the rest. Values without a mark were called inactive. Rule as the data show it: active = inhibition above about 37%; inactive = the rest.
# Molecular target: Small ubiquitin-related modifier 1 (Homo sapiens) (UniProt P63165)
# Sequence (P63165 whole entry, looked up): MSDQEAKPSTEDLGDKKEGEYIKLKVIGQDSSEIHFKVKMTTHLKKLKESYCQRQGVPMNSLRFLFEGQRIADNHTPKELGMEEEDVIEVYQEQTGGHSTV
# Assay: SUMO1 binding to interaction partners, disruption – biochemical, uHTS, primary screen (AID 602429)
# Conditions: SUMO1 binding to a labelled peptide, TR-FRET, 1 h; at 20 µM; hits give high values
row,Compound,inhibition
1,O=C(Nc1ccc(C2CC2(Cl)Cl)cc1)c1cccc([N+](=O)[O-])c1 (stereo unspecified),-19.7%
2,OCCC1CN(Cc2cnc(-c3ccccc3)s2)CCN1CCc1ccccc1 (stereo unspecified),-2.45%
3,Cc1ccc(S(=O)(=O)N2CCN(C(=O)Cn3c(=O)cnc4ccccc43)CC2)c(C)c1,-18.5%
4,C=C(Br)CN1CCN(CC(=C)Br)CC1,1.02%
5,COc1ccc(NC(=O)CN(C)C(=O)c2cc(C3CC3)nn2-c2ccccc2)cc1,-1.85%
6,N#C/C(=C/c1cccc([N+](=O)[O-])c1)c1nnc2n1CCCCC2,-13.1%
7,Cc1cc(C)c(-c2csc(NC(=O)CCCc3nc4ccccc4c(=O)[nH]3)n2)c(C)c1,0.192%
8,CCCCn1c(N)c(N(CCOC)C(=O)c2cccc(S(=O)(=O)N3CCCCC3)c2)c(=O)[nH]c1=O,1.21%
9,Cc1ccc(S(=O)(=O)NCCSC(C)(C)C)cc1,2.52%
10,O=C(NNC(=O)c1ccc(-c2ccccc2)cc1)Nc1ccccc1,2.2%
11,CCC(C)CCN1CCN=C1N(C)C (stereo unspecified),1.08%
12,COc1ccc(-c2csc(C(O)c3cccc(Cl)c3)n2)cn1 (stereo unspecified),-2.47%
13,COc1ccc(-c2nnc(SC(C)C(=O)NC3CC3)o2)cc1 (stereo unspecified),1.98%
14,ONC(=Nc1ccccc1)c1ccccc1Cl,0.653%
15,C=C(C)C(=O)Nc1cccc(C2=NOC3(C2)C[C@H](C(N)=O)N(C(=O)C(c2ccccc2)c2ccccc2)C3)c1 (stereo partly specified),61.6% (active)
16,Cc1cc(S(=O)(=O)c2cc3ccc(O)c(C)c3oc2=O)ccc1F,-12.4%
17,OC(COc1ccccc1)CN1CCN(c2cccc(Cl)c2)CC1 (stereo unspecified),49.6% (active)
18,COC(=O)c1cc2occc2n1Cc1nc(-c2ccccc2C)oc1C,0.0493%
19,CCOc1ccc(-c2nc(N)ncc2-c2ccccc2OC)c(O)c1,39.4% (active)
20,COc1ccc(CC(=O)Nc2ccc(-c3nnc(-c4ccc(C)cc4)o3)cc2)cc1,52% (active)
21,COc1cc(C2C(C(=O)Nc3ccccc3OC)=C(C)Nc3ncnn32)ccc1O (stereo unspecified),-0.861%
22,CC(=O)Nc1ccc(NC(=O)CSc2nnc(C3CC3)n2-c2ccccc2)cc1,3.94%
23,O=C(NCc1ccccc1)C(c1ccc(F)cc1)N1CCN(C(=O)C2CCCO2)CC1 (stereo unspecified),-1.69%
24,O=C(COc1ccc([N+](=O)[O-])cc1Cl)Nc1ccc2[nH]c(=O)[nH]c2c1,-14.3%
25,CCOC(=O)C1=C(C)NC(C)=C(C(=O)OCC)C1C1=COCCO1,-7.71%
26,CCOc1ccc(NC(=O)c2ccc(NC(=O)C3CCCO3)cc2)cc1 (stereo unspecified),1.59%
